In PubChem BioAssay (EPA / NIEHS):
Inconclusive results are not listed. Calls of active or inactive are those of the source. Rule for the calls: active = hit-call score of the fitted dose curve at least 0.9, where 1 is the maximum; inconclusive = response in the unintended direction; inactive = score below 0.9.

Assay: Tanguay_ZF_120hpf_TRUN_legacy: (Legacy) Oregon State University Tanguay Lab 120 Hour Post-fertilization zebrafish Assay for Truncated Body (AID 2283655)
Experimental: Tanguay_ZF_120hpf_legacy is a whole embryo, multiplexed endpoint assay using zebrafish larvae exposed for 120 hours post fertilization on a 96-well plate.Tanguay_ZF_120hpf_TRUN_legacy is one of one assay component(s) measured or calculated from the Tanguay_ZF_120hpf_legacy assay. It is designed to make measurements of zebrafish development as detected with brightfield microscopy of developing zebrafish embryos.Data from the assay component Tanguay_ZF_120hpf_TRUN_legacy was analyzed into 1 assay endpoints. This assay endpoint, Tanguay_ZF_120hpf_TRUN_legacy, was analyzed in the positive analysis fitting direction relative to DMSO as the negative control and baseline of activity. Using a type of morphology reporter, gain-of-signal activity can be used to understand changes in developmentals as they relate to the whole embryo. To generalize the intended target to other relatable targets, this assay endpoint is annotated to the zebrafish development intended target family, where the subfamily is embryonic morphogenesis.
Zebrafish husbandry: Tropical 5D wild-type adult zebrafish were housed in at an approximate density of 1000 per 100 gallon tank at the Sinnhuber Aquatic Research Laboratory, Oregon State University, Corvallis, OR. Each tank was kept at standard laboratory conditions of 28C on a 14-h light/10-h dark photoperiod in fish water consisting of reverse osmosis water supplemented with a commercially available salt (Instant Ocean). Spawning funnels were placed into the tanks the night prior, and embryos were collected and staged. To increase bioavailability, the chorion was enzymatically removed using pronase (63.6mg/ml, >/= 3.5U/mg, Sigma-Aldrich: P5147) at 4 hours post fertilization (hpf) using a custom automated dechorionator.Chemical exposures: Six hpf dechorionated embryos were placed 1 embryo per well in a 96-well plate prefilled with 90 ul of EM using automated embryo placement systems (AEPS). Ten microliters of each row of dilution plate 2 was added to 2 exposure plates. The final DMSO concentration used was 0.64% (vol/vol). Thirty-two embryos were also exposed to 5uM trimethyltin chloride (positive control). Plates were sealed to prevent evaporation and foil covered to reduce light exposure and kept in a 28C incubator. Embryos were statically exposed until 120 hpf. At 24 hpf, embryos were assessed for photomotor response using a custom photomotor response analysis tool (PRAT) and for developmental toxicity endpoints (MO24: mortality at 24 hpf, DP: developmental progression, SM: spontaneous movement, and NC: notochord distortion). At 120 hpf, locomotor activity was measured using Viewpoint Zebralab and assessed for 18 endpoints. Zebrafish acquisition and analysis program (ZAAP), a custom program designed to inventory, acquire, and manage zebrafish data, was used to collect developmental endpoints as either present or absent (i.e., binary responses were recorded). If mortality occurred for an embryo (at either 24 or 120 hpf), the non-mortality endpoints were not measured.
With CCCCCCC(C=O)=Cc1ccccc1 the outcome was “inactive”. For O=[Si]=O, the outcome was “inactive”. In the case of O=C(N[C@@H](c1ccccc1)[C@@H]1CCCCN1)c1cccc(C(F)(F)F)c1Cl, the outcome is reported as “inactive”. With CC(C)OC(=O)C(C)(C)Oc1ccc(C(=O)c2ccc(Cl)cc2)cc1 the outcome was “inactive”. With CCCC(=O)O the outcome was “inactive”. For CN(C)C(=O)NC1(c2ccccc2)CCN(CC[C@@]2(c3ccc(F)c(F)c3)CN(C(=O)c3ccccc3)CCO2)CC1, the outcome was “inactive”. In the case of CC(C)c1cccc(C(C)C)c1NC(=O)NS(=O)(=O)c1cc(C(C)(C)O)co1, the outcome is reported as “inactive”. With O=C(O)CC(O)(CC(=O)O)C(=O)O the outcome was “inactive”. With S=c1[nH]c2ccccc2s1 the AC50 was 11.4 µM (active). With CCc1nc(N)nc(N)c1-c1ccc(Cl)cc1 the outcome was “inactive”. In the case of CC1=C(C)S(=O)(=O)CCS1(=O)=O, the outcome is reported as “inactive”. For Oc1ccc(O)cc1, the outcome was “inactive”. For C=CCCCCCCCCCCCC, the outcome was “inactive”. For CC(C)c1cccc(C(C)C)c1, the outcome was “inactive”. In the case of C=CCc1ccc(OC)c(OC)c1, the outcome is reported as “inactive”. With OCC(O)CO the outcome was “inactive”. For CC(=O)[C@@]1(O)CC[C@H]2[C@@H]3CCC4=CC(=O)CC[C@]4(C)[C@H]3CC[C@@]21C, the outcome was “inactive”. For CC(C)(C)c1ccccc1, the outcome was “inactive”. With COC(=O)CCCC(=O)OC the outcome was “inactive”. With NCCOCCOCCN the outcome was “inactive”. For CN(C)CCCN1c2ccccc2Sc2ccc(Cl)cc21, the outcome was “inactive”. For CC(=O)CC(c1ccccc1)c1c(O)c2ccccc2oc1=O (stereo not given), the outcome was “inactive”. For O=Cc1ccccc1C=O, the outcome was “inactive”. With CCc1cc(C2=C(C(=O)O)N(c3ccccc3C(F)(F)F)S(=O)(=O)c3ccccc32)cc2c1OCO2 the outcome was “inactive”. With CC(=O)O the outcome was “inactive”. For CSc1ccc(Oc2ccc(S(N)(=O)=O)cc2CN(C)C)cc1C, the outcome was “inactive”. For OCC(CO)n1cnc(-c2ccc(F)cc2)c1-c1ccnc(Oc2ccccc2)n1, the outcome was “inactive”. For c1ccc2occc2c1, the outcome was “inactive”. In the case of CC(COCC(C)OC(=O)c1ccccc1)OC(=O)c1ccccc1 (stereo not given), the outcome is reported as “inactive”. In the case of Oc1ccccc1O, the outcome is reported as “inactive”. For NC1CCCCC1, the outcome was “inactive”. With Cc1cc(Cc2ccc(N)c(C)c2)ccc1N the outcome was “inactive”. In the case of O=C1CCCCC1, the outcome is reported as “inactive”. With CCN(CC)CCOc1ccc(C(=C(Cl)c2ccccc2)c2ccccc2)cc1 the outcome was “inactive”. For Cc1ccc(-c2cc(C(F)(F)F)nn2-c2ccc(S(N)(=O)=O)cc2)cc1, the outcome was “inactive”. For CC(=O)OC1CC(C)OC(C)O1 (stereo not given), the outcome was “inactive”. With NC(=Nc1ccccc1)Nc1ccccc1 the outcome was “inactive”. For O=C(O)CN(CC(=O)O)CC(=O)O, the outcome was “inactive”. For CCCCCCCCCCCCCCCCO, the outcome was “inactive”. With NC=O the outcome was “inactive”.
